Hits are enriched below; roughly 3.2% of the tested compounds scored in any of these assays.
A549 tox-1 – counter-screen for Nrf2 inhibitors: cytotoxicity in A549 cells; A549 ARE-Fluc cells, CellTiter-Fluor viability, 18-24 h; Potency, µM (top dose mostly 46 µM), most hits filed as inhibitors; actives 0.16% (n = 390,000); AID 504648
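A549 ARE_Fluc cells in 5% FBS OPTI-MEM were exposed to compounds in concentration-response for 18-24 h at 37 deg C. Viability was read by CellTiter-Fluor fluorescence (Ex 405/Em 525) after 30 min, before the luciferase read.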
p53 reactivator – restores transcriptional activity of mutant p53; H1299 p53-A138V BP100-luciferase reporter, luminescence, 24 h; Potency, µM (series often up to 92.2 µM), actives largely listed as activators; actives 0.063% (n = 320,000); further: nearly all actives have a fitted effect of over 45% in size
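H1299 (p53-null), stable ts p53-A138V + BP100-Luc; 1000 cells/well, Opti-MEM/10% FBS; cpd 4 pt, 1:5; 24 h, 37 deg C, 5% CO2; detection reagent 10 min RT; luminescence.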
BRCA1 expr act – activators of BRCA1 expression; MCF7-BRCA1-FFLuc reporter, luminescence, 48 h; response scale: scaled: vehicle 0%, 10 µM genistein 100%; actives 1.1% (n = 380,000); Potency, µM (titrated, usually from 46.1 µM), hits mostly activators; AID 624202; further: nearly all actives have a fitted effect of over 80% in size
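48 h compound treatment of MCF7-BRCA1-FFLuc cells (phenol-red free MEM, 37 °C), then 15 min with luciferase substrate and luminescence imaging.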
IL-2 act – IL-2 activation | IL-2 activation reporter assay, cell-based qHTS; stimulated with anti-CD3/CD4/CD28 beads; in transgenic mouse T cells | activation, % (series mostly up to about 46 µM) | actives 0.065% (n = 360,000) | AID 652025; in the data active means activation above about 50%; inconclusive means mostly about 30% to 49%
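EGFP and DsRed fluorescence is measured by plate cytometry in unstimulated transgenic mouse T cells exposed to compound for 60 minutes, then stimulated 18 hours at 37 degrees C with anti-CD3/anti-CD4 beads plus anti-CD28.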
Nrf2 ARE act – Nrf2 pathway activation; actives 0.31% (n = 410,000); AREc32 ARE-luciferase reporter (MCF7-derived line), luminescence, 24 h; Potency, µM (series often up to 46.1 µM), hits mostly activators; further: nearly all actives have a fitted effect of over 65% in size
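Nrf2 activation is followed as ARE-luciferase induction in the AREc32 line after one day of compound treatment; luminescence is read with Steady-Glo.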
Nrf2 block – blocks Nrf2 signaling; A549 ARE-Fluc reporter, luciferase luminescence, 18-24 h; Potency, µM (titrated, usually from 46 µM), hits mostly inhibitors; actives 2.1% (n = 360,000); AID 504444; further: nearly all actives have a fitted effect of over 60% in size
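Cells were seeded and rested 2 h, then exposed to compounds for 18-24 h. CellTiter-Fluor was read first as a viability measure. BugLite was added 15 min before the final luminescent read of ARE-luciferase activity in A549 cells.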
FLuc counter 3 – firefly luciferase inhibition, Nrf2 hit validation. purified firefly luciferase, luminescence inhibition. shares compounds with Nrf2 block. Potency, µM (doses to about 57.5 µM), most hits filed as inhibitors. actives 4% (n = 1,400); further: nearly all actives have a fitted effect of over 65% in size
Target sequence (P08659 whole entry, looked up): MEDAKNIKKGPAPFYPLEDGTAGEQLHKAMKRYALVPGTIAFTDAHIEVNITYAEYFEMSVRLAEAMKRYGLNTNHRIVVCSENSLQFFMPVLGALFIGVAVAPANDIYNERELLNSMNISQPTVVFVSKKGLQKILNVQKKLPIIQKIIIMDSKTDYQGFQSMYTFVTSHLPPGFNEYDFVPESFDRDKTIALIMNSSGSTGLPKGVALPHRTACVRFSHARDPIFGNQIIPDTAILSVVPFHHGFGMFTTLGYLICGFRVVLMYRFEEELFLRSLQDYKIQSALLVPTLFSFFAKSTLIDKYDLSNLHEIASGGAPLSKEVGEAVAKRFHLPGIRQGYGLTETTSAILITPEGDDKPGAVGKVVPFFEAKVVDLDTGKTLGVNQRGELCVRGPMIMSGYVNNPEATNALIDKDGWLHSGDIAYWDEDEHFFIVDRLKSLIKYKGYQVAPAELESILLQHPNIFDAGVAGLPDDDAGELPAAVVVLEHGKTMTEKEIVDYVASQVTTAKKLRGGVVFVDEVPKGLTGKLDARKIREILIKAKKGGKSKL
A549 tox-2 – counter-screen for Nrf2 inhibitors: cytotoxicity in A549 ARE cells; AID 720523; actives 2% (n = 1,400); shares compounds with Nrf2 block; A549 ARE-Fluc cells, cytotoxicity counterscreen; Potency, µM (titrated, usually from 46.1 µM), most hits filed as inhibitors;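 further: cells exposed to compounds for 18 to 24 hours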
Nrf2 ARE inh – Nrf2 inhibition confirmed, A549 ARE-luciferase. actives 74% (n = 1,400). shares compounds with Nrf2 block. AID 720524. Potency, µM (top dose mostly 46.1 µM), usual class: inhibitors. A549 ARE-firefly luciferase reporter, luminescence; further: nearly all actives have a fitted effect of over 65% in size
Large screens that a line does not name were inactive (follow-up assays come after a bar, where shown). Unless noted, the call rests on the fitted dose curve; in most records, active means well fitted curve in the direction sought with a large enough effect; inconclusive means small, poorly fitted or top-dose-only effect, or another doubt; inactive means no such curve, though single readings can be large; an effect the other way counts as inactive or inconclusive.

CC1=C(C(=O)OC2CCCCC2)C(c2cccnc2)n2nnnc2N1 (centres undefined)	Nrf2 block 8.2µM | FLuc counter 3 inactive | A549 tox-2 inactive | Nrf2 ARE inh inconclusive
Cc1cnc(NC(=O)C2CC(=O)N(c3cccc(Cl)c3)C2)s1 (centres undefined)	A549 tox-1 inconclusive, Nrf2 block 2.1µM | FLuc counter 3 inactive | A549 tox-2 inconclusive
O=C(NC(NC(=S)Nc1c(Cl)cc(Cl)cc1Cl)C(Cl)(Cl)Cl)OCc1ccccc1 (centres undefined)	A549 tox-1 inconclusive, Nrf2 block 2.9µM | FLuc counter 3 inactive | A549 tox-2 inconclusive | Nrf2 ARE inh 23µM
CC(C)c1ccccc1NC(=O)COC(=O)c1c2c(nc3ccccc13)CCN(Cc1ccccc1)C2	Nrf2 block inconclusive
N#Cc1c(NC(=O)CSc2ncn[nH]2)sc2c1CCCCC2	Nrf2 block 0.37µM | FLuc counter 3 9.5µM | A549 tox-2 inactive | Nrf2 ARE inh 1.6µM
O=C(CNc1cc(S(=O)(=O)N2CCCC2)ccc1OCC(F)(F)F)Nc1cccc(C(F)(F)F)c1	Nrf2 block 7.3µM | FLuc counter 3 inactive | A549 tox-2 inactive | Nrf2 ARE inh 13µM
CCCCCCCCCCCCCCCC(=O)Nc1ccn(C2OC(CO)C(O)C2O)c(=O)n1 (centres undefined)	Nrf2 block inconclusive (no result: p53 reactivator) | FLuc counter 3 inactive | A549 tox-2 inactive | Nrf2 ARE inh 0.82µM
COc1ccc(-c2cc3ccc(OCC(C)=O)cc3oc2=O)cc1	p53 reactivator inconclusive, BRCA1 expr act inconclusive, Nrf2 block inconclusive
C/C=C(/C)C(=O)OC1CC(C)(C)C[C@H]2C3=CC[C@@H]4[C@@]5(C)CCC(O[C@@H]6O[C@@H](C(=O)O)[C@@H](O)C(O[C@@H]7OC[C@H](O)[C@@H](O)[C@@H]7O[C@@H]7OC(CO)C(O)[C@@H](O)[C@@H]7O)C6O[C@@H]6OC(CO)C(O)C(O)C6O)[C@@](C)(CO)[C@@H]5CC[C@]4(C)[C@]3(C)CC(O)[C@@]12CO (some centres undefined)	A549 tox-1 inconclusive, Nrf2 block inconclusive
CC(=NNc1ccc2ccccc2n1)c1ccccc1O	Nrf2 ARE act inconclusive, Nrf2 block inconclusive (no result: p53 reactivator) | FLuc counter 3 0.038µM | A549 tox-2 inactive | Nrf2 ARE inh inconclusive
CSC1SCC2C(=O)N(C)C(C(C)C)C(=O)OCC(NC(=O)c3cnc4ccccc4n3)C(=O)NC(C)C(=O)N(C)C1C(=O)N(C)C(C(C)C)C(=O)OCC(NC(=O)c1cnc3ccccc3n1)C(=O)NC(C)C(=O)N2C (centres undefined)	A549 tox-1 inconclusive, BRCA1 expr act inconclusive, Nrf2 block 0.0065µM (no result: p53 reactivator) | FLuc counter 3 inconclusive | A549 tox-2 10µM | Nrf2 ARE inh 6.5µM
CCCCNC(=O)c1ccc2c(OCC)n(CCCC)nc2c1	none
CCCC[C@H]1CCCO[C@@](C(=O)NCCN2CCOCC2)(C(F)(F)F)C1	none (no result: p53 reactivator, BRCA1 expr act, IL-2 act, Nrf2 ARE act)
Cc1cc(C)cc(C(=O)Nc2ccc(-c3cn4cccnc4n3)cc2)c1	Nrf2 block 9.2µM (no result: p53 reactivator, BRCA1 expr act, IL-2 act) | FLuc counter 3 inactive | A549 tox-2 inactive | Nrf2 ARE inh inconclusive
CCOc1ccc(CCNC(=O)C2Cc3ccccc3N2C(=O)CC)cc1 (centres undefined)	none (no result: p53 reactivator, BRCA1 expr act, IL-2 act, Nrf2 block)
CC(=O)c1ccc(N2CCN(S(=O)(=O)c3ccc4c(c3)CC(C)N4C(C)=O)CC2)cc1 (centres undefined)	Nrf2 block 5.8µM | FLuc counter 3 2.7µM | A549 tox-2 inactive | Nrf2 ARE inh inactive
Cc1cccc(NC(=O)Cn2cc(C(=O)C3CCCCC3)c3ccccc32)c1C	Nrf2 block 5.8µM (no result: p53 reactivator, BRCA1 expr act, IL-2 act) | FLuc counter 3 inactive | A549 tox-2 inactive | Nrf2 ARE inh 5.8µM
